A short description of assay [1]: A CellTox Green Cytotoxicity Assay to monitor cytotoxicity in HEK293 cells - 40 hour (AID 1224871). Note: nearly all actives have a fitted effect of over 45% in size. Note: potency is the fitted concentration of half-maximal effect. The essentials: (§1)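 Nonlytic real-time cytotoxicity: HEK293 + CellTox Green reagent plated, 5 h preincubation, pintool compound addition (23 nL in DMSO), 37 C for 40 h, fluorescence measured at successive time points.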
Assay [2] in a line: qHTS RealTime-Glo MT Cell Viability Assay in HEK293 cells - 16 hour (AID 1224872). Note: nearly all actives have a fitted effect of over 50% in size. Note: potency is the fitted concentration of half-maximal effect. The essentials: (§2)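 Cells + reagent dispensed (600 cells/well, HEK293) → 5 h at 37 C/5% CO2 → 23 nL compound in DMSO pinned → 40 h at 37 C → luminescence read at 0, 8, 16, 24, 32, 40 h.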
(In general: qHTS replaces the single test concentration by a dilution series.)

Assay [3] in a line: qHTS RealTime-Glo MT Cell Viability Assay in HepG2 cells - 8 hour (AID 1224873). Note: nearly all actives have a fitted effect of over 55% in size. In short, it runs like this:
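HepG2 cells (600/well) mixed with RealTime-Glo MT reagent, settled 5 h at 37 C/5% CO2 before compound addition. Nonlytic NanoLuc luminescence from viable-cell prosubstrate reduction read repeatedly during 40 h treatment at 37 C.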

A short description of assay [4]: A CellTox Green Cytotoxicity Assay to monitor cytotoxicity in HEK293 cells - 24 hour (AID 1224875). Note: nearly all actives have a fitted effect of over 45% in size. Note: potency is the fitted concentration of half-maximal effect. In short, it runs like this: as §1
Assay [5] can be described thus: qHTS RealTime-Glo MT Cell Viability Assay in HepG2 cells - 32 hour (AID 1224877). Note: nearly all actives have a fitted effect of over 55% in size. Note: potency is the fitted concentration of half-maximal effect. The essentials:
(§3)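 Real-time, nonlytic viability: 600 HepG2 cells/well mixed with NanoLuc enzyme plus prosubstrate; 5 h settle, compound (DMSO) added by pintool; luminescence monitored over 40 h at 37 C.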

Assay [6] is described as follows: A CellTox Green Cytotoxicity Assay to monitor cytotoxicity in HepG2 cells - 24 hour (AID 1224878). Note: nearly all actives have a fitted effect of over 45% in size. Note: potency is the fitted concentration of half-maximal effect. In short, it runs like this:
(§4)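 Read-out is fluorescence of a cyanine dye excluded from live cells that stains DNA of dead HepG2 cells, with signal proportional to cytotoxicity. Plates were read at 0, 8, 16, 24, 32 and 40 h after compound addition.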

The nature of assay [7]: A CellTox Green Cytotoxicity Assay to monitor cytotoxicity in HepG2 cells - 40 hour (AID 1224879). Note: nearly all actives have a fitted effect of over 40% in size. Note: potency is the fitted concentration of half-maximal effect. The essentials:
as §4

Assay [8] in a line: qHTS RealTime-Glo MT Cell Viability Assay in HEK293 cells - 0 hour (AID 1224880). Note: top concentration of the series differs between compounds; nearly all actives have a fitted effect of over 45% in size. In short, it runs like this: (§5)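 Cells were seeded together with NanoLuc luciferase and a prosubstrate that viable cells reduce to a luciferase substrate. After a 5 h incubation at 37 C/5% CO2, compounds were added and luminescence was measured repeatedly during 40 h of treatment.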
Assay [9] in a line: A CellTox Green Cytotoxicity Assay to monitor cytotoxicity in HepG2 cells - 0 hour (AID 1224882). Note: nearly all actives have a fitted effect of over 35% in size. In short, it runs like this:
as §4

A short description of assay [10]: A CellTox Green Cytotoxicity Assay to monitor cytotoxicity in HepG2 cells - 32 hour (AID 1224883). Note: nearly all actives have a fitted effect of over 50% in size. Note: potency is the fitted concentration of half-maximal effect. The essentials: as §4
Assay [11] can be described thus: A CellTox Green Cytotoxicity Assay to monitor cytotoxicity in HEK293 cells - 8 hour (AID 1224884). Note: nearly all actives have a fitted effect of over 35% in size. In short, it runs like this: as §1
Assay [12] in a line: qHTS RealTime-Glo MT Cell Viability Assay in HepG2 cells - 16 hour (AID 1224885). Note: nearly all actives have a fitted effect of over 50% in size. Note: potency is the fitted concentration of half-maximal effect. In short, it runs like this: as §3
Assay [13] in a line: qHTS RealTime-Glo MT Cell Viability Assay in HEK293 cells - 24 hour (AID 1224886). Note: nearly all actives have a fitted effect of over 50% in size. Note: potency is the fitted concentration of half-maximal effect. The essentials: as §2
Assay [14] is described as follows: qHTS RealTime-Glo MT Cell Viability Assay in HEK293 cells - 8 hour (AID 1224887). Note: nearly all actives have a fitted effect of over 50% in size. Note: potency is the fitted concentration of half-maximal effect. In short, it runs like this: as §5
Assay [15] is described as follows: A CellTox Green Cytotoxicity Assay to monitor cytotoxicity in HEK293 cells - 16 hour (AID 1224888). Note: nearly all actives have a fitted effect of over 35% in size. Note: potency is the fitted concentration of half-maximal effect. The essentials:
as §1

Assay [16] can be described thus: qHTS RealTime-Glo MT Cell Viability Assay in HepG2 cells - 0 hour (AID 1224889). Note: nearly all actives have a fitted effect of over 50% in size. Note: potency is the fitted concentration of half-maximal effect. In short, it runs like this:
as §3

Assay [17] is described as follows: A CellTox Green Cytotoxicity Assay to monitor cytotoxicity in HepG2 cells - 8 hour (AID 1224890). Note: nearly all actives have a fitted effect of over 45% in size. The essentials: as §4
Assay [18] in a line: A CellTox Green Cytotoxicity Assay to monitor cytotoxicity in HepG2 cells - 16 hour (AID 1224876). Note: nearly all actives have a fitted effect of over 45% in size. Note: potency is the fitted concentration of half-maximal effect. In short, it runs like this:
as §4

Assay [19] is described as follows: A CellTox Green Cytotoxicity Assay to monitor cytotoxicity in HEK293 cells - 32 hour (AID 1224881). Note: nearly all actives have a fitted effect of over 40% in size. Note: potency is the fitted concentration of half-maximal effect. In short, it runs like this:
as §1

The nature of assay [20]: qHTS RealTime-Glo MT Cell Viability Assay in HEK293 cells - 40 hour (AID 1224874). Note: nearly all actives have a fitted effect of over 50% in size. Note: potency is the fitted concentration of half-maximal effect. Particulars: RealTime-Glo luminescence; max response: stronger effect = lower value. The essentials: as §5

SMILES strings stand for the structures. A number with no mark means an inactive call. Inconclusive results are not listed. Active and inactive are the calls of the source. Calls come from the whole dose curve; as a rule, active = well fitted curve in the direction sought with a large enough effect in the repeat runs; inconclusive = weak or mixed curves; inactive = no such curve, though single readings can be large; an effect the other way counts as inactive or inconclusive.
% is set by controls: 0 for no effect and ±100 for the full control effect.

Take `O=C(O)CCN(C1(C(=O)NO)CCCC1)S(=O)(=O)c1ccc(Oc2ccc(F)cc2)cc1`: the Potency result in assay [1], in [2], in assay [3], in [4], in assay [5] and in assay [6] was “inactive” in each case. Also, the Potency entry in assay [7], in [8], in [9], in assay [10], in assay [11] and in assay [12] was “inactive” throughout. Besides, the Potency result in [13], in assay [14], in assay [15], in assay [16] and in assay [17] was “inactive” in each case.
`[Cu+]`: the Potency result in assay [1], in assay [2], in assay [3], in assay [4], in assay [18] and in assay [6] was “inactive” throughout. Further, the Potency result in [7], in assay [8], in [9], in assay [10], in [11] and in [12] was “inactive” throughout. Moreover, the Potency entry in assay [14], in [15], in assay [16] and in assay [17] was “inactive” throughout. In [5], the Potency was 49 µM (active).
With `O=[N+]([O-])c1ccc(O)cc1C(F)(F)F`, the Potency result in assay [1], in assay [2], in assay [3], in assay [4], in assay [18] and in [6] was “inactive” in each case. In addition, the Potency entry in assay [8], in assay [19], in assay [9], in assay [10], in assay [11] and in assay [12] was “inactive” in each case. The Potency result in [14], in [15], in assay [16] and in [17] was “inactive” in each case.
Take `CN1CCC[C@@H]1CCO[C@](C)(c1ccccc1)c1ccc(Cl)cc1`: the Potency is 26.8 µM (active) in [1]; 19 µM (active) in assay [2]; 16.9 µM (active) in assay [20]; 26.8 µM (active) in assay [4]; 21.3 µM (active) in assay [18]; 23.9 µM (active) in [5]. Moreover, the Potency was 21.3 µM (active) in assay [6]; 21.3 µM (active) in assay [7]; 21.3 µM (active) in assay [10]; 10.7 µM (active) in [13]; 23.9 µM (active) in assay [15]. Moreover, the Potency result in assay [9], in assay [11] and in [14] was “inactive” each time.
Consider `CC(=O)OCC=C(C)C`, for which the Potency entry in assay [1], in [2], in assay [3], in [4], in assay [5] and in [8] was “inactive” throughout. The Potency result in [19], in [9], in assay [11], in assay [12], in assay [13] and in assay [14] was “inactive” in each case. The Potency entry in assay [15], in assay [16] and in [17] was “inactive” throughout.
`c1ccc(SSc2ccccc2)cc1`: the Potency result in [1], in assay [2], in [3], in [4], in assay [18] and in assay [5] was “inactive” each time. The Potency result in [6], in [7], in assay [19], in [9], in assay [10] and in assay [11] was “inactive” throughout. Further, the Potency entry in assay [12], in [13], in assay [14], in assay [15], in assay [16] and in [17] was “inactive” each time.
For `Cc1cc(C(C#N)c2ccc(Cl)cc2)c(Cl)cc1NC(=O)c1cc(I)cc(I)c1O` (stereo not drawn), the Potency entry in assay [1], in assay [2], in assay [3], in [4], in [18] and in assay [5] was “inactive” each time. Further, the Potency entry in [6], in assay [7], in assay [8], in [19], in assay [9] and in [10] was “inactive” throughout. Also, the Potency result in assay [11], in assay [12], in [13], in assay [14], in [15] and in assay [16] was “inactive” in each case. Also, the Potency entry in assay [17] is “inactive”.
On to `O=C(/C=C/c1ccccc1)OC/C=C/c1ccccc1`, for which the Potency entry in assay [1], in assay [2], in assay [3], in assay [5], in [6] and in [7] was “inactive” each time. Moreover, the Potency entry in assay [8], in [19], in [9], in assay [10], in [12] and in [13] was “inactive” throughout. The Potency result in [15], in assay [16] and in [17] was “inactive” each time. Besides, the max response in [20] was -1.97%.
In the case of `O=c1oc2cc(O)ccc2c2oc3cc(O)ccc3c12`, the Potency result in [1], in [3], in assay [4], in assay [18], in [5] and in assay [6] was “inactive” in each case. For the same compound, the Potency result in [7], in assay [8], in assay [19], in assay [9], in assay [10] and in assay [11] was “inactive” in each case. Moreover, the Potency result in assay [12], in [15], in [16] and in [17] was “inactive” in each case. Moreover, the Potency in [2] is 21 µM (active); in assay [13], 21 µM (active); in assay [14], 16.7 µM (active).
Turning to `CC1=Nc2ccccc2C1(C)C`, the Potency entry in [1], in [2], in assay [3], in assay [4], in assay [5] and in [8] was “inactive” each time. The Potency result in [19], in assay [11], in assay [12], in [13], in assay [14] and in assay [15] was “inactive” each time. Further, the Potency entry in [16] was “inactive”. The Potency is 49 µM (active) in assay [6], 38.9 µM (active) in assay [7] and 43.7 µM (active) in assay [10].
Consider `CC(C)(C)NSc1nc2ccccc2s1`, for which the Potency entry in assay [1], in [2], in [4], in [18], in [5] and in [6] was “inactive” in each case. The Potency result in assay [7], in assay [8], in assay [19], in assay [9], in assay [10] and in assay [11] was “inactive” throughout. For the same compound, the Potency entry in assay [12], in assay [13], in assay [14], in assay [15], in assay [16] and in [17] was “inactive” throughout. Also, the max response in assay [20] is 8.62%.
Regarding `CC[N+](CC)(CC)CCOc1ccc(/C=C/c2ccccc2)cc1`, the Potency in assay [1] is 6.01 µM (active); in assay [5], 26.8 µM (active); in assay [19], 6.74 µM (active). For the same compound, the Potency entry in assay [2], in [3], in [18], in assay [6], in assay [8] and in assay [9] was “inactive” throughout. The Potency entry in [11], in assay [12], in [14], in assay [15], in assay [16] and in assay [17] was “inactive” each time.
For `COc1c(C)c2c(c(O)c1C/C=C(\C)CCC(=O)OCCN1CCOCC1)C(=O)OC2`, the Potency result in assay [1], in [2], in assay [3], in [4], in [18] and in [5] was “inactive” each time. Moreover, the Potency entry in assay [6], in [7], in assay [8], in assay [19], in [9] and in assay [10] was “inactive” in each case. In addition, the Potency entry in assay [11], in assay [12], in [13], in [14], in assay [15] and in assay [16] was “inactive” each time. The Potency result in [17] was “inactive”.
With `C=CC(=O)Nc1cc2c(Nc3ccc(F)c(Cl)c3)ncnc2cc1OCCCN1CCOCC1`, the Potency in [1] is 10.7 µM (active); in [2] it was 10.7 µM (active); in assay [20], 9.52 µM (active); in assay [4], 19 µM (active); in assay [18], 21.3 µM (active); in [5], 9.52 µM (active). The Potency was 10.7 µM (active) in [6]; 6.01 µM (active) in [7]; 12 µM (active) in assay [19]; 6.01 µM (active) in assay [10]; 8.49 µM (active) in [12]; 10.7 µM (active) in assay [13]. Moreover, the Potency in assay [14] and in assay [16] was 9.52 µM (active) each time. The Potency entry in assay [9], in assay [11], in [15] and in assay [17] was “inactive” in each case.

For the origin of these results see PubChem BioAssay (Tox21).
